From PubChem
SRC3 TRFRET art – counter-screen for PPARgamma SRC-3 recruitment agonists: TR-FRET artefact. PPARgamma/SRC-3 format; stronger effect = higher value. TR-FRET ratio at 8 µM. 99,000 compounds, 0.39% hits. AID 1048; in the data active = TR-FRET ratio above about 2000
SRC1 TRFRET art – flags TR-FRET format artefacts in PPARgamma SRC-1 recruitment agonist screen; TR-FRET ratio at 8 µM; 99,000 compounds, 0.34% hits; TR-FRET detection artefact counter-screen, emission ratio; stronger effect = higher value; in the data active = TR-FRET ratio above about 2300
TR-FRET SRC-2 ct – TR-FRET artefact, counter-screen to PPARgamma/SRC-2 agonist assay; TR-FRET ratio at 8 µM; 200,000 compounds, 0.4% hits; stronger effect = higher value; AID 1049; in the data active = TR-FRET ratio above about 2000
PPARg SRC1 recr – promotes SRC-1 coactivator recruitment by human PPARgamma; P37231; PPARgamma-SRC-1 coactivator recruitment biochemical assay; activation, % at 8 µM; 200,000 compounds, 0.41% hits; in the data active = activation above about 19%;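 also: 0% = DMSO and 100% = reference agonist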
PPARg SRC2 recr – PPARgamma-driven SRC-2 recruitment agonism | PPARgamma LBD-SRC-2 recruitment, biochemical | P37231 | AID 1032 | 200,000 compounds, 0.34% hits | activation, % at 8 µM;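 also: 0% = vehicle and 100% = reference agonist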
PPARg SRC-3 ag – agonists of human PPARgamma SRC-3 coactivator recruitment | P37231 | biochemical PPARgamma/SRC-3 coactivator recruitment assay | activation, % at 8 µM | 200,000 compounds, 0.26% hits; in the data active = activation above about 23%;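 also: 0% = DMSO and 100% = reference agonist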
PPARg SRC2 ag – human PPARgamma SRC-2 recruitment agonism, confirmation | activation, % at 8 µM | shares compounds with PPARg SRC-3 ag | 790 compounds, 52% hits | biochemical SRC-2 recruitment by PPARgamma;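 also: 0% = vehicle alone and 100% = reference agonist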
PPARg SRC1 ag – human PPARgamma SRC-1 recruitment agonism, confirmation. shares compounds with PPARg SRC-3 ag. PPARgamma–SRC-1 coactivator recruitment biochemical assay. activation, % at 8 µM. 790 compounds, 43% hits; in the data active = activation above about 20%;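 also: 0% = vehicle wells and 100% = reference agonist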
PPARg SRC3 conf – confirmation of agonists of SRC-3 recruitment by human PPARgamma; shares compounds with PPARg SRC-3 ag; biochemical PPARgamma-SRC-3 coactivator recruitment, agonist mode; activation, % at 8 µM; 790 compounds, 29% hits; AID 1301; in the data active = activation above about 24%;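 also: 0% = vehicle wells and 100% = reference agonist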
* marks the source's active call; other numbers are inactive results; nt = no result shown; ! = not confirmed by another sample. Rows were chosen to be rich in hits. Some 0.9% of all compounds tested hit in one or more screens of this group. Rule as the data show it, unless noted: active = activation above about 22%; inactive = the rest.

SMILES	SRC3 TRFRET art	SRC1 TRFRET art	TR-FRET SRC-2 ct	PPARg SRC1 recr	PPARg SRC2 recr	PPARg SRC-3 ag	PPARg SRC2 ag	PPARg SRC1 ag	PPARg SRC3 conf
Cc1c(C2C(C#N)=C(N)N(c3cccc([N+](=O)[O-])c3)C3=C2C(=O)CCC3)cnn1C (stereo not drawn)	1704	1688	1658	0	0	-2	nt	nt	nt
CC(Sc1ccc2ccccc2n1)C(=O)O (stereo not drawn)	nt	nt	2286*	30*!	23*	37*	26*	17	18
Cn1c(=O)cc(SCC(=O)N2CCCC2)c2ccccc21	2626*	2601*	2431*	30*	35*	20	37*	24*	26*
Cc1nnc(N2C(=O)C(O)=C(C(=O)c3ccco3)C2c2ccc(C(C)(C)C)cc2)s1 (stereo not drawn)	nt	nt	2126*	31*	28*	42*	39*	31*	25*
Cc1nc(Oc2ccc(S(=O)(=O)N3CCOCC3)cc2Cl)c2c3c(sc2n1)CCCC3	1535	1761	1630	3	4	1	nt	nt	nt
COC(=O)c1ccc(C2/C(=C(\O)c3cccc(OC)c3)C(=O)C(=O)N2CCCN(C)C)cc1 (stereo not drawn)	1661	2143	1824	10	0	2	nt	nt	nt
CN1/C(=C\C(=O)c2ccco2)C(C)(C)c2ccccc21	nt	nt	1942	5	19	26*	19	11	13
O=C(Cc1sc(-c2ccccc2Cl)nc1-c1ccccc1)Nc1ccc(F)cc1	nt	nt	2292*	29*	15	13	18	7	7
CNC(=S)N1N=C(c2ccc(Br)cc2)CC1c1ccc(N(C)C)cc1 (stereo not drawn)	4796*	4829*	3604*	27*	20	29*	41*	29*	26*
Cc1ccc(C2C(C(=O)c3ccco3)=C(O)C(=O)N2c2nnc(C)s2)cc1 (stereo not drawn)	nt	nt	1957	24*	20	34*	14	12	10
COC(=O)c1ccc2c(=O)n(Cc3ccco3)c(SCC(=O)Nc3ccc(C)c(Cl)c3)nc2c1	nt	nt	1665	16	10	-11	nt	nt	nt
O=C(N=Nc1c(O)n(Cc2ccccc2)c2ccccc12)c1ccc(O)cc1	1586	2013	1573	-2	9	5	nt	nt	nt
Cc1cc2c(N=O)c(NO)ccc2[nH]1	nt	nt	1595	17	15	30*	6	9	4
COC(=O)c1ccc(NC(=O)CSc2ccccc2)cc1	1619	1964	1612	2	-5	5	nt	nt	nt
CC(=O)N1CCN(c2ccc(Nc3ncnc4c3oc3ccccc34)cc2)CC1	nt	nt	1766	15	23*	13	2	3	2
CC(=O)CSc1nc(N)c(C#N)c(-c2cccs2)c1C#N	nt	nt	1500	1	-2	-4	nt	nt	nt
Cc1nc(N)sc1C(=O)Nc1ccccc1	nt	nt	1547	2	-4	4	nt	nt	nt
CC(C)Sc1nc2sc3c(c2c2nnc(SCC(=O)NCc4ccco4)n12)CCCC3	nt	nt	1699	19*	10	11	9	0	5
O=c1c2sccc2nc(SCc2cc(=O)n3cc(Br)ccc3n2)n1Cc1ccccn1	2195*	2338*	2046*	23*	23*	14	11	7	9
CCOC(=O)N1CCN(C(=O)c2cc3c(s2)-c2ccccc2OC3)CC1	nt	nt	1847	20*	13	38*	8	9	4
COC(=O)c1ccc(NC(=S)NC2CCc3ccccc32)cc1 (stereo not drawn)	1444	1810	1653	16	-1	7	nt	nt	nt
Cn1c(-c2sc3cc(C(F)(F)F)cnc3c2-c2cccs2)n[nH]c1=S	2332*	2475*	2200*	17	30*	22	46*	41*	29*
NS(=O)(=O)c1ccc(-c2ccc(/C=C3\C(=O)Nc4cc(Cl)ccc43)o2)cc1	1999	1718	1867	27*	16	16	31*	16	18
COC(=O)c1ccc2c(c1)NC(=O)CS2	1558	1887	1672	2	7	-2	nt	nt	nt
CC(=O)Nc1nc(C)c(C(C)=O)s1	nt	nt	1792	5	7	20	nt	nt	nt
